# Bioassay records from PubChem BioAssay.
# Compounds with a hit are over-represented: about 12% of the library has one in this group of screens.
# PLK1 PBD inh: blocks phosphopeptide binding to human PLK1 polo-box domain; P53350; Plk1 PBD binding of FITC phosphopeptide, fluorescence polarization; Potency, µM, inactives show max response, negative = inhibition, usual class: inhibitors; 2.8% of 360,000 active; also: series mostly up to about 57 µM; % is scaled to controls: 0 for no effect and ±100 for the full control effect; nearly all actives have a fitted effect of over 65% in size
# Target sequence (P53350 whole entry, looked up, the tested form may be a part): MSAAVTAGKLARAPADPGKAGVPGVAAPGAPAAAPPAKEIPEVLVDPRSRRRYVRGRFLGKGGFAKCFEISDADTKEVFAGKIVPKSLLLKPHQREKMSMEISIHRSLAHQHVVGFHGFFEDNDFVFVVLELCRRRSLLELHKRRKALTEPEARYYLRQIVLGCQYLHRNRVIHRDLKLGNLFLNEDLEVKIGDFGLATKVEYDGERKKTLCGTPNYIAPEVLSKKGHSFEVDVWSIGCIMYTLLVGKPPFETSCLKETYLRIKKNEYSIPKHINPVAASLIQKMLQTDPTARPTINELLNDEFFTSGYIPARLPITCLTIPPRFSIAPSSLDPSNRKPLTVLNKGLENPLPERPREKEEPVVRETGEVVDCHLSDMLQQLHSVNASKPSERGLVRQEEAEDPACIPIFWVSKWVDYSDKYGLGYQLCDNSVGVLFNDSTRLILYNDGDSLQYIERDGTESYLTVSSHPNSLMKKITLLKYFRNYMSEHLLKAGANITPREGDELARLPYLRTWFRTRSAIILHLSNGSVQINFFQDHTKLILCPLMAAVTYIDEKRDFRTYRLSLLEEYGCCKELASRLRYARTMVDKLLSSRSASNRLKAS
# G9a block: inhibitors of human histone lysine methyltransferase G9a; Q96KQ7; G9a H3K9 monomethylation, AlphaScreen, 2 h; Potency, µM (doses to about 102 µM), for inactives: at the top dose activity, negative = inhibition, hits mostly inhibitors; 8.8% of 350,000 active; also: % is scaled to controls: 0 for no effect and ±100 for the full control effect; nearly all actives have a fitted effect of over 75% in size
#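 Chemiluminescent proximity detection of H3K9 monomethylation, read after 10 min bead incubation in the dark. Reaction: 20 nM G9a, 500 nM biotin-H3K9 peptide, 20 uM SAM cofactor, 2 h, room temperature, following 15 min enzyme-compound preincubation.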
# BAZ2B inh: inhibitors of human BAZ2B bromodomain | Q9UIF8 | AlphaScreen BAZ2B-H3K14Ac peptide displacement | Potency, µM (top dose mostly 114 µM), inactives show top-dose activity change, negative = inhibition, most hits filed as inhibitors | 4.4% of 360,000 active; also: % is scaled to controls: 0 for no effect and ±100 for the full control effect; nearly all actives have a fitted effect of over 60% in size
#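 Protein-peptide AlphaScreen: BAZ2B 50 nM, b-H3K14Ac 50 nM, 1x PBS pH 7.4 + 0.01% Tween-20. Preincubation 30 min RT; cpd 30 min RT (top 110 uM); beads 20 min RT, light-protected.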
# JMJD2A Tudor: JMJD2A Tudor domain (human) inhibition | O75164 | AlphaScreen JMJD2A-Tudor / H3K4me3 peptide binding | Potency, µM (series often up to 114 µM), for the others: top-dose activity change, negative = inhibition, actives largely listed as inhibitors | 4.4% of 390,000 active | AID 504339; also: % is scaled to controls: 0 for no effect and ±100 for the full control effect; nearly all actives have a fitted effect of over 50% in size
# HP1b binding inh: blocks HP1-beta chromodomain binding to methylated histone tails; P83916; AlphaScreen HP1-beta / biotin-H3K9me3 peptide binding; Potency, µM (titrated, usually from 114 µM), without a hit: at the top dose activity change, negative = inhibition, hits mostly inhibitors; 0.56% of 390,000 active; AID 540317; also: nearly all actives have a fitted effect of over 70% in size
#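 AlphaScreen: HP1-beta (50 nM) preformed 30 min with biotin-H3(1-18)K9me3 peptide (50 nM) in PBS pH 7.4, 0.01% Tween-20. Compound added for 30 min at RT, then streptavidin donor/nickel chelate acceptor beads (10 ug/mL) for 30 min.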
# Sfp inh: Sfp phosphopantetheinyl transferase inhibition; 3.5% of 310,000 active; Potency, µM, inactives show largest response in the series, negative = inhibition, hits mostly inhibitors; Q9F4F7; AID 1490; Biochemical Sfp PPTase activity, qHTS;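 also: the enzyme is Sfp with the accession as filed and its product quenches rhodamine fluorescence; 0% = enzyme reaction without inhibitor and -100% = no enzyme wells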
#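 Buffer: 50 mM Hepes-Na pH 7.6, 10 mM MgCl2, 0.01% Nonidet P-40, 0.01% BSA. Enzyme 15 nM, pre-exposed to compound 15 min; substrates then added and fluorescence change tracked over 30 min.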
# An asterisk follows results filed as active; ? = inconclusive; . = not tested or not shown; [ ] = dose if it differs, or a comment. Calls follow the shape of the dose curve; as a rule, active = well fitted curve in the direction sought with a large enough effect; inconclusive = small, poorly fitted or top-dose-only effect, or another doubt; inactive = no such curve, though single readings can be large; an effect the other way counts as inactive or inconclusive. Potency is read from the fitted curve at half-maximal effect.
SMILES,PLK1 PBD inh,G9a block,BAZ2B inh,JMJD2A Tudor,HP1b binding inh,Sfp inh
COc1ccc(C(=O)Oc2ccc(C(=S)N3CCOCC3)cc2)cc1,11µM*,.,-35%,?,?,22µM*
COc1cc(NC(=O)CSc2ncnc3sc4c(c23)CCC(C)C4)c(C(=O)O)cc1OC (centres undefined),17µM*,20µM*,-29%,-18%,5%,45µM*
CC(C)CCNC(=O)c1cc(-c2cccnc2)nc2ccc(S(=O)(=O)N3CCC(C)CC3)cc12,.,-4%[59 µM],2%,-12%,51%,.
Cc1cnc(NC(=O)c2ccncc2)s1,3%,50µM*,-29%,5%,11%,9%
O=C1CC(c2nnc(Cc3ccccc3Cl)o2)CN1c1ccccc1 (centres undefined),.,-40%[59 µM],-3%,9%,4%,.
Cc1cc2oc(=O)cc(CSc3nnc(-c4cccs4)o3)c2cc1C(C)C,24µM*,35µM*,-8%,89µM*,-7%,-9%
COc1ccc(N=C2O/C(=C/c3sc(=S)n(CC4CCCO4)c3O)N=C2C#N)cc1 (centres undefined),-21%,11µM*,8.9µM*,?,?,2.8µM*
COc1ccc(NC(=O)CN(C)CC(=O)N2CC(=O)Nc3ccccc32)cc1,-12%,.,.,-19%,16%,.
CC(=O)NCCc1nc2cc(NC(=O)c3ccc([N+](=O)[O-])cc3)ccc2n1C,-20%,5%,-3%,-4%,21%,22%
COc1ccc(-c2oc3ccccc3c(=O)c2OCC(=O)O)cc1,12µM*,2%,-32%,?,-14%,18%
Cc1sc(N)nc1-c1ccc(Oc2ccccc2)cc1,-9%,?,50µM*,?,-20%,0%
CCCSCCCNC(=O)c1ccc2nc(Cc3ccccc3)oc2c1,.,-4%[59 µM],-2%,-17%,19%[57 µM],.
Cc1cc(NC(=S)N(Cc2ccc(Cl)cc2)Cc2ccc(C(=O)O)cc2)ccc1Cl,30µM*,?,?,-24%,4%,-6%
CC(=O)C1=C(C)Nc2cc(C(F)(F)F)ccc2S1,?,22µM*,11%,-22%,-4%,56µM*
CN1CCN(c2ncc3ncc(=O)n(Cc4cccs4)c3n2)CC1,.,-4%[12.7 µM],.,.,.,9%
CCOc1ccc(/C=C2\SC(=S)N(C)C2=O)cc1OC,-4%,.,-11%,-18%,5%,2%
Cc1ccnc(NC(c2ccccc2O)c2oc(CO)cc(=O)c2O)c1 (centres undefined),?,0.89µM*,?,-17%,1%,10µM*
CCc1cccc(CC)c1N(COC)C(=O)Cn1c(C)nc2ccccc21,.,?,-7%,-12%,14%,.
CCCC1=NN(c2ccc([N+](=O)[O-])cc2)C(=O)/C1=C/N(C)C,-7%,0%[59 µM],7%,-16%,21%,79µM*
Cc1nc2ccn(Cc3cccnc3)c(=O)c2cc1C(=O)NCc1ccccc1,.,-1%[59 µM],-12%,-14%,18%,.
CCC1CCCCN1S(=O)(=O)c1ccc(C(=O)Nc2nnc(C3=COCCO3)o2)cc1 (centres undefined),-6%,15%,79µM*,-12%,38%,18%
Clc1cc2c(c(CSc3nc4ccccc4n4cccc34)c1)OCOC2,-8%,45µM*,-9%,0%,53%,3%
COc1ccc(Cl)cc1/C=C1/C(=O)ON=C1C,?,?,-27%,-29%,13%,50µM*
O=C(CCn1c(=O)c2cccn2c2cccnc21)Nc1ccccc1C(F)(F)F,.,-7%[59 µM],-4%,-22%,0%,.
CCOCCCNCc1c(Cl)cccc1Cl,-6%,?,?,5µM*,?,?
Cn1nnc2c(NCc3c(F)cccc3F)ncnc21,.,4%[59 µM],0%,-7%,13%,.
CC(C)(C)C(=O)Nc1cc(NC(=O)C(C)(C)C)cc(C(=O)NNC(=O)c2ccncc2)c1,-7%,?,1%,-11%,0%,15%
O=C(NNC(=S)NC(=O)c1ccccc1)c1ccc([N+](=O)[O-])cc1,27µM*,48%[0.501 µM],5%,-26%,0%,?
COc1cc(C(C2C(=O)CC(C)(C)CC2=O)C2C(=O)CC(C)(C)CC2=O)ccc1OC(C)=O,?,.,.,6%,47%,.
